High-throughput results (PubChem BioAssay)
Shown are actives, neighbours in structure and some others; about 3.5% of the full set was active somewhere.
SARS 3CLpro inh = SARS-CoV 3CLpro protease inhibition | recombinant SARS-CoV 3CLpro, quenched FRET peptide cleavage | inhibition, % at 6 µM | AID 1706 | P0C6X7 | actives 0.14% (n = 290,000); in the data active = inhibition above about 12%
Anthrax LF inh2 = anthrax lethal factor protease inhibition; P15917; multiplex microsphere protease cleavage assay, LF; inhibition, % at 10 µM; actives 0.12% (n = 360,000); AID 588501; note: plate controls were buffer without enzyme for full effect and enzyme alone for no effect
BoNT F protease = inhibitors of Botulinum neurotoxin F light chain protease; inhibition, % at 10 µM; Multiplex microsphere protease cleavage assay, flow cytometry; actives 0.22% (n = 360,000); in the data active = inhibition above about 35%, passing the limit was not always enough; inconclusive = no clear call, values can overlap the other calls; note: plate controls were buffer without enzyme for full effect and enzyme alone for no effect
Autofluor counter = compound fluorescence in toxin protease inhibitor counterscreen | compound autofluorescence counterscreen, microsphere flow cytometry; stronger effect = higher value | fluorescence intensity (concentration not given with the values) | actives 3.1% (n = 360,000); in the data active = fluorescence intensity above about 16000; inconclusive = no clear call, values can overlap the other calls
BoNT A protease = blocks Botulinum neurotoxin A light chain protease; inhibition, % at 10 µM; actives 0.17% (n = 360,000); AID 588499; multiplex microsphere protease substrate cleavage, flow cytometry; note: plate controls were buffer without enzyme for full effect and enzyme alone for no effect
An asterisk follows results filed as active; ? = inconclusive; / = no result shown; ! = not confirmed by another sample. Cut-off read from the data, not from the text of the source, unless noted: active = inhibition above about 30%; inconclusive = no clear call, values can overlap the other calls; inactive = below that.

SMILES	SARS 3CLpro inh	Anthrax LF inh2	BoNT F protease	Autofluor counter	BoNT A protease
O=C(c1cc(-c2cccnc2)nc2ccccc12)N1CCC2(CC1)OCCO2	4.8	-9.8	-1.5	19594*	2.1
CN(C)c1ccc(C2C3C(=O)N(c4ccc(C(=O)O)cc4)C(=O)C3ON2c2ccccc2)cc1 (configuration not stated)	-2.1	-2.1	-13.5	4866	-0.7
Cc1ccc(OCC(=O)Nc2ccc3oc(=O)ccc3c2)cc1	-0.6	-4.6	0.2	3569	-2.7
CCC(C)c1c(O)nc(SCC(=O)N2CCOCC2)[nH]c1=O (configuration not stated)	-4.0	-5.6	-6.6	17264*	-3.8
O=C1NC(c2ccccc2)=C(c2ccc3ccccc3n2)C(c2ccccc2)N1 (configuration not stated)	-3.7	-1.6	-1.7	2509	-0.5
COc1ccc(/C=C/CN2CCC(C(=O)NC(c3ccc(F)cc3)c3ccc4ccccc4n3)CC2)cc1 (configuration not stated)	/	-3.8	-23.4	4830	-0.6
Cc1ccc(N2CS(=O)(=O)/C(=C/N(C)C)C2=O)cc1	5.8	-0.3	2.0	21872*	2.8
C=CCNc1nc(-c2ccc(OC)cc2OC)cs1	1.1	-3.1	1.1	21095*	?
COc1ccc(COc2ccccc2C(=O)Nc2ccccn2)cc1[N+](=O)[O-]	6.1	-5.1	-7.2	2062	-0.5
COC(=O)C1=CN(C(C)C)C=C(C(=O)OC)C1c1cc(Br)c(OC)c(OC)c1	3.3	-0.5	-5.4	23675*	-3.8
CCCC(=O)Nc1ccc(-c2nc3cc(C)ccc3o2)cc1	-4.7	-3.0	-11.5	4846	0.1
COc1ccc(NC(=O)CSc2nc(O)c(Cc3ccccc3)c(=O)[nH]2)cc1	-3.1	-1.2	0.9	23050*	?
O=C(CN1C(=O)C(=O)c2ccccc21)c1ccccc1	3.0	18.0	5.1	2901	3.1
COc1ccc(-n2c(COc3ccc(C)cc3)nnc2SCc2ccc(C#N)cc2)cc1	0.0	-2.3	-1.2	19083*	1.2
CCCC(C(=O)NC1CCCC1)N(C(=O)Cn1nnc(-c2ccc(C)o2)n1)C1CCCC1 (configuration not stated)	4.5	-0.7	-5.5	25114*	-4.4
COC(=O)C(O)(CC(=O)Nc1ccc(C)c(F)c1)C(F)(F)F (configuration not stated)	4.0	2.4	15.0	16452*	?
COC(=O)c1ccc(OCC2c3cc(OC)c(OC)cc3CCN2C(C)=O)cc1 (configuration not stated)	2.7	6.6	-1.2	4054	0.0
COc1cc(OC)cc(C(=O)NN2CCOCC2)c1	-5.2	-4.8	-8.8	4663	-0.8
CC(CCc1ccccc1)NC(=O)Cc1ccc(Br)cc1 (configuration not stated)	1.8	-13.0	9.3	2915	0.9
COc1ccccc1OCC(=O)NCc1ccco1	-3.5	-11.4	1.0	10212	-0.4
O=C(NCc1ccccn1)c1cccs1	-3.3	-0.6	-3.9	17079*	?
Cc1ccc(Cl)c(OCC(=O)NCc2ccco2)c1	-0.1	-0.6	-2.6	21508*	?
COc1ccc(-c2cc3nc4n(c(=O)c3s2)CCC4)cc1	-5.4	0.4	1.0	23433*	?
O=C1CC(C(=O)N(c2ccc(F)cc2)C(C(=O)NC2CCCC2)c2ccccn2)CS1 (configuration not stated)	1.4	-0.8	-0.2	22756*	1.0
CCOc1c(C(=O)CC)cc2c(C)cc(=O)oc2c1C	-3.3	-3.9	-1.4	16306*	0.5
SMILES	SARS 3CLpro inh	Anthrax LF inh2	BoNT F protease	Autofluor counter	BoNT A protease
Cc1ccc2cc(CN(Cc3nnnn3C3CCCCC3)CC3CCCO3)c(=O)[nH]c2c1 (configuration not stated)	-3.5	2.9	-7.2	7681	1.5
Cc1cc(C)nc(NC(=O)c2cccc(Br)c2)n1	-2.2	-19.8	?	2950	2.7
Fc1ccccc1OCCSc1nnnn1-c1ccccc1	5.0	-2.0	-2.4	20510*	-1.7
CCOC(=O)c1nn(-c2ccc(OCC)cc2)c2nc(CC(C)C)c(C#N)c(=O)n12	-0.8	-3.4	-4.1	16776*	-1.5
O=C(CCC(=O)N1CCN(S(=O)(=O)c2ccccc2)CC1)c1cccs1	2.5	-0.8	4.1	20748*	?
O=C(CCc1nc(-c2ccccc2)no1)NCCc1ccccc1	-0.3	-10.0	1.5	22301*	3.1
COc1ccc(Br)cc1C1NC(=O)NC(C)=C1C(=O)N(C)C (configuration not stated)	5.4	-0.8	-16.2	5959	-0.9
O=C(NCc1ccccn1)Nc1cccc(Cl)c1	3.0	2.2	-17.8	10773	-0.9
O=C(NC(O)C(=O)c1ccccc1)c1cccs1 (configuration not stated)	-1.6	-2.5	-1.3	5869	-0.2
